# Source: PubChem BioAssay
# Compounds with a hit are over-represented: about 4.1% of the library has one in this group of screens.
# NALP1 yeast inh – NALP1 inflammasome inhibitors in reconstituted yeast, colorimetric, S. cerevisiae, triplicate retest; S. cerevisiae NALP1/ASC/caspase-1 growth, X-gal OD620, 72 h; inhibition, % at 10 µM; 280,000 tested, 0.61% active; AID 2071, 2009; in the data active = inhibition mostly above about 24%, no sharp cut-off; inactive = mostly below about 32%
# tim23-1 inh – growth inhibitors of tim23-1 mutant yeast, primary screen, luminescence, uHTS. AID 463212, 2010. S. cerevisiae tim23-1 growth, BacTiter-Glo luminescence, 24 h. inhibition, % at 20 µM. 330,000 tested, 1.3% active;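 active = growth inhibition of the mutant yeast at or above 50%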;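 note: temperature-sensitive mutant grown at 25 °C; plate controls were DMSO-treated mutant yeast for no effect and medium wells lacking yeast for full effect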
# tim10-1 inh – growth inhibitors of tim10-1 mutant yeast, primary screen, luminescence, uHTS; S. cerevisiae tim10-1 ts strain growth, BacTiter-Glo, 24 h; inhibition, % at 20 µM; 330,000 tested, 2.2% active;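 active = inhibition of at least 40%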;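 note: mutant grown at 25 °C; 0% = DMSO wells with yeast and 100% = wells holding no yeast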
# TIM10 inh – growth inhibitors of isogenic TIM10 control yeast, primary screen, counter-screen for tim10-1 yeast inhibitor project, luminescence, uHTS | AID 463195, 2010 | 330,000 tested, 1.4% active | S. cerevisiae TIM10 strain growth, BacTiter-Glo luminescence, 24 h | inhibition, % at 10 µM;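 active = inhibition of 40% or more at the single tested concentration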;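 note: wild-type TIM10 isogenic control strain grown at permissive 25 °C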
# NLRP3 yeast inh – NALP3 inflammasome inhibitors in reconstituted yeast, primary screen, luminescence, uHTS; Yeast reconstituted NLRP3/ASC/caspase-1, beta-gal luminescence, 24 h; inhibition, % at 10 µM; 330,000 tested, 0.39% active; AID 2825, 2010;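 active = inhibition of 50% or more; inactive = inhibition below 50%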;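 note: plate controls were induced DMSO wells for no effect and uninduced yeast grown without galactose for full effect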
# NALP3 confirm – NALP3 inhibitors retested in yeast, confirmation, luminescence, single concentration | yeast expressing human NALP3 | 1,300 tested, 81% active | inhibition, % at 10 µM | shares compounds with NLRP3 yeast inh; in the data active = inhibition above about 48%
# Casp1-ASC yeast – CASP1-PYCARD signaling inhibition in yeast, confirmatory test, counterassay for NLRP3 inhibitor program, one-dose. AID 488784, 2010. inhibition, % at 10 µM. 1,000 tested, 66% active. yeast expressing Caspase-1-ASC, luminescence counter screen. shares compounds with NLRP3 yeast inh
# NALP3 retest – NALP3 inhibitors in yeast, repeat test, confirmation, luminescence, single concentration, retest; shares compounds with NLRP3 yeast inh; yeast expressing human NALP3, luminescence read-out; inhibition, % at 10 µM; 1,000 tested, 53% active; AID 488794, 2010
# * hit, by the source's call; . = no result shown. Cut-off read from the data, not from the text of the source, unless noted: active = inhibition above about 50%; inactive = the rest.
SMILES,NALP1 yeast inh,tim23-1 inh,tim10-1 inh,TIM10 inh,NLRP3 yeast inh,NALP3 confirm,Casp1-ASC yeast,NALP3 retest
NCCNC(=O)c1c(O)c2cccc3c2n(c1=O)CCC3,35.3*,41.2,-13.8,32.5,61.0*,75.1*,51.5*,46.1
O=C1/C(=C/c2ccccn2)SC(=S)N1c1cccc(O)c1,.,8.9,23.0,22.9,81.3*,73.6*,79.5*,51.4*
Cc1csc(NC(=O)c2cc3c(s2)CCCC3)n1,22.7,49.9,35.6,36.0,11.1,.,.,.
CCCc1nnc(SCC(=O)N2CCOCC2)n1C,-2.1,2.2,-3.7,7.4,-2.9,.,.,.
COc1ccc(Cn2c(=O)sc3ccccc3c2=O)cc1,-19.2,9.9,11.1,6.4,50.6*,59.5*,60.0*,42.6
O=C(/C=C/c1ccccc1[N+](=O)[O-])NCCN1C(=O)S/C(=C\c2ccc(F)cc2)C1=O,13.4,14.4,8.8,9.9,1.1,.,.,.
Cc1[nH]c2c(C)cccc2c1CCNC(=O)C1CCCCC1C(=O)OCC(F)(F)F (stereo not given),6.4,26.5,22.0,14.5,72.2*,-7.0,.,.
Cn1ncc2c(Nc3ccc(-c4ccccc4)cc3)ncnc21,19.2,44.9,-22.3,19.1,50.9*,51.9*,59.6*,53.7*
COc1ccc(Cl)cc1NC(=O)C1CCN(S(C)(=O)=O)CC1,4.5,3.2,-14.8,-5.1,3.4,.,.,.
C[C@@]12C(=O)N(c3ccc(F)cc3)C(=O)N1[C@@H]1c3ccccc3OC[C@@H]1[C@H]2c1ccccc1,12.7,34.0,26.4,18.9,-22.3,.,.,.
COc1nc(-c2ccccc2)ncc1S(=O)(=O)c1ccccc1,9.4,-4.8,-27.4,-55.1,56.7*,44.7,40.8,30.8
CCc1nnc(NC(=S)Nc2ccccc2)s1,0.9,-0.2,22.1,14.8,54.7*,46.2,.,.
O=C(CSc1cccc2cccc(Cl)c12)NCc1cccs1,36.6,14.1,27.1,15.0,51.6*,64.6*,45.0,31.4
S=C(Nc1ccc(Cl)c(Cl)c1)NC1CCCCC1,32.3,34.4,36.1,33.9,52.6*,59.2*,85.2*,68.5*
CCn1cc(Br)c(C(=O)Nc2ccc(OC)cc2)n1,10.6,-7.3,-3.7,5.3,15.7,.,.,.
FC(F)(F)c1cc(-c2ccccc2)nc(NCc2cccnc2)n1,10.0,-0.4,12.7,20.6,53.9*,24.4,.,.
COCCCC1CCN(C(=O)C2CCC(=O)N(CCc3cccc(F)c3)C2)CC1 (stereo not given),24.3,14.1,10.4,-2.4,12.5,.,.,.
Cc1ccc(-n2c(-c3ccccc3)c[nH]c2=S)cc1,-2.9,11.7,-5.6,-20.1,55.9*,28.1,.,.
CC(=O)Nc1ccc(NC(=O)C(C)OC(=O)CCCOc2ccc(Cl)c(C)c2)cc1 (stereo not given),20.3,6.4,12.9,11.2,27.1,.,.,.
NC(=O)C1CCN(C(=O)CCNS(=O)(=O)c2ccccc2F)CC1,.,10.7,3.1,-2.7,19.2,.,.,.
COC(=O)c1sc2nc3c(cc2c1N)CCCC3,-8.7,33.8,2.9,11.6,51.4*,65.5*,64.1*,58.1*
O=C(Nc1ccc(N2CCCCCC2)cc1)c1cccc(S(=O)(=O)N2CCOCC2)c1,.,24.7,14.3,17.8,10.8,.,.,.
CCOC(=O)c1ccc2[nH]c(C)c(C)c2c1,.,25.4,12.8,15.3,21.5,.,.,.
O=C(CP(=O)(c1ccccc1)c1ccccc1)N/N=C/c1cc(Br)cc(Br)c1O,3.9,39.6,20.9,17.9,9.6,.,.,.
Cc1ccc2c(c1)C(CCN)C(=O)N2Cc1ccccc1 (stereo not given),25.9,18.8,11.5,-1.8,50.5*,68.5*,51.9*,50.6*
SMILES,NALP1 yeast inh,tim23-1 inh,tim10-1 inh,TIM10 inh,NLRP3 yeast inh,NALP3 confirm,Casp1-ASC yeast,NALP3 retest
O=c1c2cc(Br)ccc2nc(-c2ccc([N+](=O)[O-])cc2)n1O,-5.7,46.7,17.3,-8.9,52.9*,78.6*,46.5,62.1*
Cc1ccc(Nc2c([N+](=O)[O-])ccc3c2=NC2(CCCCC2)N=3)cc1,-10.1,39.7,9.2,29.7,51.7*,56.0*,.,.
Cc1cccc(C)c1NC(=O)C(C)N (stereo not given),.,5.0,3.5,-3.1,55.4*,58.6*,40.1,43.1
COc1cc(OC)cc(-c2cc3cc4c(cc3cn2)OCO4)c1,.,21.1,14.1,10.5,56.2*,56.5*,49.5,43.4
O=C(Nc1ccc2c(c1)OCO2)Nc1ccccn1,21.9,11.2,15.1,9.9,53.0*,61.2*,.,.
COCCNC(=S)N/N=C(\C)c1ccc(O)cc1,3.4,13.0,6.9,0.3,5.6,.,.,.
NCCC(=O)N1c2ccccc2Sc2ccccc21,35.9*,-5.1,-11.6,-7.6,68.4*,78.2*,62.4*,76.6*
CC(C)c1ccc(CNC(=O)C2CCCN2S(=O)(=O)c2ccccc2)cc1 (stereo not given),1.8,32.4,27.5,11.8,-1.9,.,.,.
CC(=O)Nc1cccc(OCCCNC(=O)c2ccc(C(C)(C)C)cc2)c1,8.2,12.8,11.2,2.2,8.2,.,.,.
CCCCCCCCC(=O)N1CCN(c2cc3c(cc2F)c(=O)c(C(=O)O)cn3CC)CC1,-9.8,-2.6,-3.4,-2.4,57.4*,51.7*,24.9,26.6
COc1ccc(N(CC(=O)NC2CCCC2)C(=O)c2ccc(C)s2)c(OC)c1,-2.3,24.3,9.6,21.6,10.9,.,.,.
CC(=O)Oc1ccccc1C(=O)Nc1ccccc1,.,5.9,-17.5,-10.7,52.1*,68.3*,33.4,44.8
CCN(CC)S(=O)(=O)c1ccc(NC(=O)CCNC(=O)c2ccccc2)cc1,-3.5,.,.,.,.,.,.,.
CCCCn1nc(C(=O)N(C)CC(=O)Nc2ccc(F)c(F)c2F)ccc1=O,.,-0.1,1.3,-7.4,1.0,.,.,.
O=C(c1ccc(Cn2c(=S)[nH]c3cc4c(cc3c2=O)OCO4)cc1)N1CCN(c2ncccn2)CC1,18.4,12.4,13.5,6.0,11.0,.,.,.
N#Cc1ccsc1NC(=O)c1ccc(Cl)c([N+](=O)[O-])c1,-15.6,10.2,7.3,8.8,77.9*,81.3*,.,.
N#Cc1ccc(-c2csc(NNC(=O)c3ccc(Br)cc3)n2)cc1,13.4,9.0,-6.0,2.2,51.1*,51.0*,38.1,36.3
Oc1ccc(Nc2ccnc3cc(Cl)ccc23)cc1,18.4,1.7,9.2,-4.8,11.3,.,.,.
Cc1cc(C(=O)NCC(=O)OCC(=O)NCC2CCCO2)ccc1[N+](=O)[O-] (stereo not given),.,-6.7,-7.0,0.9,12.5,.,.,.
O=C(Nc1ccc(F)cc1)C1(S(=O)(=O)c2ccc(Cl)cc2)CC1,18.1,27.7,20.6,-12.5,55.1*,74.8*,48.0,42.0
CCOC(=O)N1CCC(NC(=O)c2ccccc2C(=O)O)CC1,.,7.1,12.2,12.7,-1.9,.,.,.
CCOC(=O)c1cnc(SC)nc1N1CCCC1,2.7,2.2,-21.7,-20.2,55.5*,51.6*,55.6*,41.9
